aSyn yeast inh: alpha-synuclein toxicity inhibition in yeast; Yeast expressing alpha-synuclein, growth rescue, BacTiter-Glo, 24 h; Potency, µM (top dose mostly 46.1 µM), most hits filed as activators; 370,000 compounds, 0.14% hits; AID 652106; further: nearly all actives have a fitted effect of over 65% in size
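Galactose-induced alpha-syn yeast (OD600=0.02, raffinose-pregrown) + pinned cpd, 24 hr, 30 deg C; growth by BacTiter-Glo luminescence. Growth restoration scores as activation.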
TDP-43 yeast inh: rescues yeast growth from TDP-43 toxicity | TDP-43 expressing yeast growth rescue, BacTiter-Glo, 24 h | Potency, µM (doses to about 46.1 µM), most hits filed as activators | 410,000 compounds, 1.8% hits | AID 652104; further: nearly all actives have a fitted effect of over 50% in size
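Growth rescue of TDP-43-toxic yeast measured as ATP luminescence (BacTiter-Glo). Cells grown to mid-log in raffinose, induced in galactose at OD600=0.02, exposed to compound 24 hr at 30 deg C.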
FUS yeast rescue: suppressors of FUS proteinopathy in yeast; S. cerevisiae FUS-expressing, growth rescue, OD600, 24 h; Potency, µM (top dose mostly 76.6 µM), hits mostly activators; 390,000 compounds, 0.24% hits; further: nearly all actives have a fitted effect of over 55% in size
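Steps: raffinose overnight preculture; dilution to OD 0.005 in 2% galactose minimal medium; compound addition (concentration series); 24hr at 30C, 99% humidity; absorbance read at 600 nm.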
Abeta rescue: restores growth of yeast expressing A-beta42 peptide; 410,000 compounds, 0.063% hits; Potency, µM (highest dose often 46.1 µM), most hits filed as activators; yeast expressing A-beta42, growth rescue, OD600, 48 h; response scale: 0% DMSO, 100% iron-clioquinol control; further: nearly all actives have a fitted effect of over 55% in size
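Yeast growth medium received pinned compounds, then yeast cells expressing toxic A-beta were added; plates incubated at 30 C for 48 hr. Growth read as absorbance at 600 nm, normalized to DMSO and equimolar FeCl3 plus clioquinol controls.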
Numbers stand for hits; – = inactive; ? = inconclusive; · = no result given; ! = not active in a repeat; [ ] = remark or other dose. Sampled rows, rich in hits. Any-hit rate of the full collection: about 2.1%. The call rests on the fitted dose curve; in most records, active means well fitted curve in the direction sought with a large enough effect; inconclusive means small, poorly fitted or top-dose-only effect, or another doubt; inactive means no such curve, though single readings can be large; an effect the other way counts as inactive or inconclusive.

SMILES | aSyn yeast inh | TDP-43 yeast inh | FUS yeast rescue | Abeta rescue
COc1cccc(CNC(=O)COC(=O)C2CCN(c3ccc(C(F)(F)F)cn3)CC2)c1 | – | 13µM | · | –
COC(=O)c1sc2nc3c(cc2c1N)C(=O)CC(C)(C)C3 | – | – | – | –
CCCCCc1ccc(-c2cn(CCc3c[nH]c4ccccc34)nn2)cc1 | – | – | – | –
C=CCN1[C@H](C)COc2cccc(N3CCCC3)c2S1(=O)=O | · | · | – | ·
Cc1cc(C)n(-c2nc(NC(C)(C)C)nc(NC(C)(C)C)n2)n1 | – | – | – | ?
Cc1cc(C)c(C#N)c(Sc2ccc(N)cc2)n1 | – | – | · | –
CCOC(=O)N1CCC(N(CCN(C)C)C(=S)Nc2ccc(Oc3ccccc3)cc2)CC1 | 20µM | – | – | –
COc1ccc2c(C)c(CCC(=O)NCCc3ccc(Cl)cc3)c(=O)oc2c1 | · | 22.4µM | – | –
Cc1cc(C)c2nc(NNC(=O)c3ccc(S(=O)(=O)N4CCCCC4)cc3)sc2c1 | – | 6.3µM | ? | –
COc1ccc(-n2c(SCC(=O)c3ccc4ccccc4c3)nnc2-c2ccccc2)cc1 | · | · | – | ·
O=[N+]([O-])c1ccc(/C=N/Nc2nc(N3CCCCCC3)nc(N3CCCCCC3)n2)o1 | – | 22µM | ? | –
C=C(C)n1c(=O)n(Cc2ccccc2C)c2ccccc21 | – | 11.2µM | – | –
O=C(NCc1ccco1)c1noc2c1CCCC2 | – | – | – | –
COC(=O)[C@]12C[C@H](CC(=O)N3CCCCC3)C(=O)N(Cc3ccccc3)C1=C[C@H](COCc1ccccc1)O[C@@H]2C | · | · | – | ·
COCCCNC(=O)C[C@H]1C[C@@]2(C(=O)OC)C(=C[C@H](C3CCCC3)O[C@@H]2C)N(CCc2ccc(OC)c(OC)c2)C1=O | · | · | – | ·
Cc1ccoc1C(=O)NCc1occc1C(=O)O | – | – | – | –
N#C/C(=C(/O)COC(=O)Cc1c[nH]c2ccccc12)c1nc2ccccc2[nH]1 | – | – | 35µM | ?
Cc1ccc(CCNC(=O)CCCn2c(=O)c3cccn3c3ccc(F)cc32)cc1 | · | 35µM | – | –
O=C1NC(=O)/C(=C/c2cc3c(cc2Br)OCO3)S1 | – | – | – | –
O=C(NCc1ccccc1)C1CCN(C(=O)c2cnn(-c3ccccc3)c2-n2cccc2)CC1 | · | – | – | –
NC(=O)[C@@H]1CC2(CC(c3cccc(NC(=O)COc4ccc(Cl)cc4)c3)=NO2)CN1C(=O)COc1ccc(Cl)cc1 (some centres not stated) | – | – | 18µM | –
CCOC(=O)Nc1ccc(C(=O)/C=C/c2ccccc2)cc1 | – | 14µM | – | –
O=C(COC(=O)/C=C/c1cccc(Cl)c1)NC1CCCC1 | –[1.84 µM] | 12.6µM | – | –
O=[N+]([O-])c1ccc2c(c1)-c1ccccc1C2O (configuration not stated) | – | 11.2µM | – | –
COc1ccc([N+](=O)[O-])cc1NC(=O)C(C)OC(=O)CC1CCCC1 (configuration not stated) | –[1.84 µM] | 20µM | ? | –
SMILES | aSyn yeast inh | TDP-43 yeast inh | FUS yeast rescue | Abeta rescue
COc1ccc(-c2cc3ncc(C)n3c(Nc3ncccc3C(N)=O)n2)cc1OC | – | · | · | ·
COc1ccc([C@H]2OC(=O)C[C@@H]2C(=O)N2CCCCC2)cc1OC | · | · | – | ·
CCOc1ccc(N(CC(=O)NCCSCc2ccccc2Cl)S(C)(=O)=O)cc1 | – | – | – | –
CC(=O)c1cccc(NC(=O)c2nc(-c3ccccc3)n(-c3ccccc3)n2)c1 | · | – | – | –
CC(C)c1ccc(C2=CC(c3cccc(Cl)c3)n3ncnc3N2)cc1 (configuration not stated) | · | 13µM | – | –
O=c1ccc(-c2ccccc2)nn1Cc1ccc(F)cc1Cl | – | 32µM! | – | –
Cc1cc(C)cc(-c2c(C(=O)c3ccc(Br)cc3)[nH]c(N)c2C(=O)NCc2ccc(Cl)cc2)c1 | · | · | – | ·
Cc1cc([N+](C)(C)C)cc(C)c1/C=C/c1ccnc2ccccc12 | – | · | · | ·
COc1ccc(-c2nc(C)c(CCNC(=O)c3ccco3)s2)cc1 | – | 16µM | – | –
CCOc1ccccc1NC(=O)C(OC(=O)C1CC1)c1ccccc1 (configuration not stated) | – | – | – | ?
Cc1nnc2c3ccccc3nc(N3CCN(c4cccc(Cl)c4)CC3)n12 | · | 25µM | – | –
Cc1ccc(CN=c2c([N+](=O)[O-])nn(-c3cccc(Cl)c3)n2O)cc1 | – | 10µM | – | ?
N#Cc1c(-c2ccccc2)nc2n(c1=O)CCS2 | – | 35µM | – | –
CC(=O)N1CCc2c(sc3c2c(=O)n(CCc2ccccc2)c(=O)n3Cc2ccc(F)cc2)C1 | · | 16µM | ? | –
CCCC[C@H]1C2CC(OC(=O)Nc3cc(C)cc(C)c3)C(C2)[C@H]2CCCCN21 (some centres not stated) | · | · | – | ·
C#CC1(O)C2C=C(OC)C(=O)C1C(c1ccccc1)C2C (configuration not stated) | · | · | – | ·
CCSc1cc(C)nc2ncnn12 | – | – | – | –
OC(c1cccc(Cl)c1)c1nc(-c2ccccc2)cs1 (configuration not stated) | ? | 14µM | – | –
O=C(COc1ccc(Cl)cc1)NCC(c1ccco1)S(=O)(=O)c1ccc(Cl)cc1 (configuration not stated) | · | 35µM | – | –
CC1=C(C)CS(=O)N(S(=O)(=O)c2ccccc2)C1 (configuration not stated) | – | 12.6µM | – | –
CCOC(=O)c1cccc(NC(=O)CCc2c(C)nn(-c3ccc(N4CCCCC4)nn3)c2C)c1 | · | – | – | –
Clc1cccc(OCc2nc(-c3ccncc3)no2)c1 | – | 11µM | – | –
CCc1ccc(NC(=O)CC2C(=O)N(c3cccc(C)c3)C(=O)N2Cc2cccs2)cc1 (configuration not stated) | · | – | ? | –
O=C(NCc1csc(-c2ccccc2)n1)c1cc(F)cc2c1OCOC2 | – | 13µM | – | –
COC(=O)CNC(c1ccccc1)c1cc(Br)ccc1NC(=O)CCN1CCOCC1 (configuration not stated) | – | ? | ? | –
SMILES | aSyn yeast inh | TDP-43 yeast inh | FUS yeast rescue | Abeta rescue
Cc1ccc(SCCC(=O)OCn2nnc3ccccc3c2=O)cc1 | – | 35µM | – | –
O=C(Oc1ccc2ccc(O)cc2c1)C1CCCCC1 | – | 22µM | – | –
CCOc1ccc(N2CC(c3nc4ccccc4n3Cc3ccccc3F)CC2=O)cc1 (configuration not stated) | · | – | – | –
COc1cccc(C2=CC(c3ccccc3F)n3c(nc4ccccc43)N2)c1 (configuration not stated) | · | ? | – | –
COc1ccccc1N1CCN(S(=O)(=O)c2ccc3c(c2)CCC(=O)N3)CC1 | · | · | – | ·
Cc1ccc2cccc(NC(=O)c3cccc4c(Cl)cccc34)c2n1 | – | – | – | –
Cc1ccccc1Nc1nnc(SCC(=O)Nc2ccccc2[N+](=O)[O-])s1 | – | 15.8µM | – | –
O=C(O)c1cc(-c2ccccc2)c(N2CCOCC2)s1 | – | – | – | –
O/N=C/c1ccc(OCc2ccccc2)c(Br)c1 | – | 13µM | – | –
CC(C)c1ccc(NC(=O)N2CCc3nc(NCc4cccc(Oc5ccccc5)c4)ncc3C2)cc1 | – | – | ? | –
